Experimental data as given in PubChem BioAssay.
Calls of active or inactive are those of the source. Unless noted, no rule for the calls is given here.

Tests used:
[1] = HepG2 liver cancer cell viability effects, profiling panel, resazurin fluorescence, 24 h, PK04 Diversity Set (AID 1172); conditions: higher = more signal
[2] = basal S. cerevisiae growth modulation, no modifier, primary screen, OD600, strain BY4716, 24 h, basal condition (AID 1173); conditions: OD600, 24 h, higher = more signal, called active from +8 up or from −8 down
[3] = MM1S myeloma cell viability, profiling panel, resazurin fluorescence, basal, 24 h, PK04 Diversity Set (AID 1174); conditions: higher = more signal, called active from +8 up or from −8 down;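 also: MM1S multiple myeloma cell line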
[4] = biological target: Dihydroorotate dehydrogenase (quinone), mitochondrial (Plasmodium falciparum (isolate 3D7)) (UniProt Q08210); assay: PfDHODH enzyme inhibitors, primary screen, biochemical, C-terminal His tag, absorbance 600 nm (AID 1175); conditions: DCIP absorbance 600 nm, higher = more signal, called active from +8 up or from −8 down;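 also: recombinant parasite enzyme with a five histidine tag at its C terminus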
Sequence of Dihydroorotate dehydrogenase (quinone), mitochondrial (Plasmodium falciparum (isolate 3D7)) (Q08210 whole entry, looked up): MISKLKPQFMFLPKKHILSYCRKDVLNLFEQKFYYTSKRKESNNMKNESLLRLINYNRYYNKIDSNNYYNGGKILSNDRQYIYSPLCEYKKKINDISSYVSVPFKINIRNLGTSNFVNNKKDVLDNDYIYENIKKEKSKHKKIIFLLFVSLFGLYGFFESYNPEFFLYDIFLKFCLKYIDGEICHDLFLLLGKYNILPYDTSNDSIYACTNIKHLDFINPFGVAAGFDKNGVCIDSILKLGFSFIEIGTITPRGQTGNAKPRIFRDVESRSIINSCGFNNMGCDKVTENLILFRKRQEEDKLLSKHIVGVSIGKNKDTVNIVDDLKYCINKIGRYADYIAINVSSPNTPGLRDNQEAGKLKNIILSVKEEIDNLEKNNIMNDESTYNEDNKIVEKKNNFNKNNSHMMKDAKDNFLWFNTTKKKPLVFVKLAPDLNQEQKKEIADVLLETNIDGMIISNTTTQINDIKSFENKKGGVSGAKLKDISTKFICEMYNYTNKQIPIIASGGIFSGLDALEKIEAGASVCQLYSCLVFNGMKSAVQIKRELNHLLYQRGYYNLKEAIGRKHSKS

[5] = P. aeruginosa biofilm formation inhibitors, primary screen, strain PAO1, LB-PBS medium, absorbance 600 nm (AID 1176); conditions: P. aeruginosa PAO1 growth/biofilm, A600, 12 h; higher = more signal
[6] = S. cerevisiae RM11-1a growth modifiers, primary screen, strain RM11-1a, OD600, basal, 24 h (AID 1177); conditions: OD600, 24 h, higher = more signal, called active from +8 up or from −8 down;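 also: cultures grown under basal conditions with no added stressor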
[7] = E. coli acrAB mutant growth effects, primary screen, E. coli filamentation inducers, strain DRC39, OD650, 24 h (AID 1178); conditions: higher = more signal, called active from +8 up or from −8 down;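 also: growth measured as culture turbidity by optical density at 650 nm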
[8] = E. coli acrAB mutant growth effects, primary screen, E. coli filamentation inducers, strain DRC39, OD650, 48 h (AID 1179);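 also: screen aims at cell division blockers that make cells filament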; conditions: E. coli DRC39 delta-acrAB growth, higher = more signal, called active from +8 up or from −8 down
[9] = RPMI8226 myeloma cell viability, profiling panel, resazurin fluorescence, basal, 24 h, PK04 Diversity Set (AID 1180); conditions: higher = more signal;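 also: RPMI8826 multiple myeloma cell line at 5000 cells per well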
[10] = biological target: E3 ubiquitin-protein ligase XIAP (Homo sapiens) (UniProt P98170); assay: XIAP binders, primary screen, biophysical, small-molecule microarray, fluorescence 635 nm (AID 1181); conditions: small-molecule microarray binding, higher = more signal;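 also: score merges 667 nm emission and signal to noise over triplicate slides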
Sequence of E3 ubiquitin-protein ligase XIAP (Homo sapiens) (P98170 whole entry, looked up): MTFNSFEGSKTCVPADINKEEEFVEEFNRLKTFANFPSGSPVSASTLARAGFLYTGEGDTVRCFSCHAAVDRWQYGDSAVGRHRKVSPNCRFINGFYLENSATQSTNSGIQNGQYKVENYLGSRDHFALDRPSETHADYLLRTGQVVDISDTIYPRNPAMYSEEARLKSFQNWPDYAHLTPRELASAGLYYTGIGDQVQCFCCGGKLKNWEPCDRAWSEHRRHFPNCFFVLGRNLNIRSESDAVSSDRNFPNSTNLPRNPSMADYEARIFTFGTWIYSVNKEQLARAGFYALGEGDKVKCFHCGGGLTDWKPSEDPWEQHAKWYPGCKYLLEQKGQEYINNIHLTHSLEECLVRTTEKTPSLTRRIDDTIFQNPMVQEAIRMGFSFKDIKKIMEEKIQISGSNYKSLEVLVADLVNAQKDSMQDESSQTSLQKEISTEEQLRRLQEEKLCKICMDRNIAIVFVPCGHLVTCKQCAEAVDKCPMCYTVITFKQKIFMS

[11] = tested on: XIP peptide (Xip251-270) binding; assay: small-molecule binders of XIP peptide, primary screen, biochemical, small-molecule microarray, fluorescence 635/667 nm, 0.1 µg/mL protein (AID 1182); conditions: fluorescent protein binding, 635 nm, higher = more signal, called active from +8 up or from −8 down
XIP peptide (Xip251-270) = assay: small-molecule binders of XIP peptide, primary screen, biochemical, small-molecule microarray, fluorescence 635/667 nm, 0.5 µg/mL protein (AID 1183); conditions: small-molecule microarray binding, fluorescence 635 nm; higher = more signal
[12] = Plasmodium falciparum growth inhibition, primary screen, strain 3D7, DAPI fluorescence, 100 nL (AID 1184);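 also: parasites grown inside human red blood cells in medium with human serum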; conditions: P. falciparum 3D7 growth, 3 d, higher = more signal
[13] = biological target: Homeobox protein Hox-A13 (Mus musculus) (UniProt Q62424); assay: inhibitors of HoxA13-DNA binding, primary screen, biochemical, fluorescence polarization, labeled oligonucleotide (AID 1185); conditions: 15 min, higher = more signal, called active from +8 up or from −8 down
Sequence of Homeobox protein Hox-A13 (Mus musculus) (Q62424 whole entry, looked up): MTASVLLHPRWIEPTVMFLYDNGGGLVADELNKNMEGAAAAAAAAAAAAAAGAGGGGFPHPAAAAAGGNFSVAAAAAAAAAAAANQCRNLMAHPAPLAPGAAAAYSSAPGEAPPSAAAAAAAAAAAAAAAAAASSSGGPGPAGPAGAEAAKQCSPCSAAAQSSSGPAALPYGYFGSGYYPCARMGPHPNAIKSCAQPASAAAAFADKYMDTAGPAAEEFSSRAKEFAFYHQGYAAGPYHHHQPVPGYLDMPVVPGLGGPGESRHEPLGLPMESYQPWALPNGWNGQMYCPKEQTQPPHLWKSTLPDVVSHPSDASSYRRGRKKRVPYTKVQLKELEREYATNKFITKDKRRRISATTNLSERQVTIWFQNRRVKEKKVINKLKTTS

[14] = inhibitors of hydroxyurea-induced Chk1 phosphorylation, primary screen, imaging, HeLa, phospho-Chk1 antibody, percent positive cells (AID 1186); conditions: hydroxyurea-induced phospho-Chk1 immunofluorescence imaging, higher = more signal
[15] = inhibitors of hydroxyurea-induced Chk1 phosphorylation, primary screen, imaging, HeLa, phospho-Chk1 nuclear intensity (AID 1187); conditions: hydroxyurea-induced phospho-Chk1 immunofluorescence imaging, higher = more signal

Row | SMILES | z-score [1] | z-score [2] | z-score [3] | composite z-score [4] | z-score [5] | z-score [6] | z-score [7] | z-score [8] | z-score [9] | composite z-score [10] | composite z-score [11] | composite z-score (XIP peptide (Xip251-270)) | z-score [12] | z-score [13] | z-score [14] | z-score [15]
1 | O=C(NCc1ccccc1)[C@@H]1c2ccccc2C(=O)N(Cc2ccc(OC(F)(F)F)cc2)[C@H]1c1ccc(CO)cc1 | 0.299 | -0.103 (inactive) | 0.61 (inactive) | -0.197 (inactive) | -0.109 (inactive) | -0.486 (inactive) | 0.822 (inactive) | 0.387 (inactive) | 1.5 | 0.371 | -0.304 (inactive) | 0.56 | -0.655 | -2.53 (inactive) | 0.0188 (inactive) | 0.243 (inactive)
2 | C=CCOC(=O)[C@@H]1[C@H]2C(=O)O[C@H](c3ccccc3)[C@H](c3ccccc3)N2[C@H](c2ccc(OCCOC(=O)[C@H]3C[C@H]4C(=O)N[C@@H](CCCCN(C)C)C(=O)N4[C@H]3c3ccc(O)cc3)cc2)[C@@]12C(=O)Nc1ccc(I)cc12 | -0.148 | -0.679 (inactive) | -0.467 (inactive) | -2.47 (inactive) | 1.34 (inactive) | 1.6 (inactive) | -0.466 (inactive) | 0.236 (inactive) | -0.431 | -0.224 | 0.94 (inactive) | 0.849 | -1.92 | 5.3 (inactive) | 0.289 (inactive) | 0.419 (inactive)
3 | O=C1NC(=O)C2C1C=CC(C(O)c1ccc([N+](=O)[O-])cc1)N2Nc1ccccn1 (stereo not drawn) | -0.731 | 0.579 (inactive) | -0.76 (inactive) | 0.622 (inactive) | 0.586 (inactive) | 0.485 (inactive) | -0.16 (inactive) | -0.372 (inactive) | -0.723 | 0.103 | -0.254 (inactive) | 0.726 | 1.21 | -2.37 (inactive) | -0.284 (inactive) | -0.347 (inactive)
4 | CC(C)NC(=O)[C@@]1(c2ccc([N+](=O)[O-])cc2)CC(=O)N(CC23CC4CC(CC(C4)C2)C3)[C@@H]1c1ccc(CO)cc1 | -1.21 | -0.692 (inactive) | -2.06 (inactive) | -0.257 (inactive) | 0.792 (inactive) | 0.311 (inactive) | -0.502 (inactive) | -0.655 (inactive) | -3.14 | -0.0295 | 1.26 (inactive) | 0.918 | -0.948 | -4.97 (inactive) | 0.103 (inactive) | 0.412 (inactive)
5 | CCCCCC1=C2CNC(CC(C)C)(C(=O)OC)C=C2C(C)C1=O (stereo not drawn) | -0.97 | 0.153 (inactive) | -1.2 (inactive) | -1.09 (inactive) | 0.383 (inactive) | 0.915 (inactive) | 0.0841 (inactive) | 0.501 (inactive) | -0.927 | 0.0907 | 0.814 (inactive) | 0.176 | -0.282 | -8.08 (active) | 1.32 (inactive) | 0.856 (inactive)
6 | C=CCOC(=O)[C@H]1[C@@H]2C(=O)O[C@@H](c3ccccc3)[C@@H](c3ccccc3)N2[C@@H](c2ccc(OCCOC(=O)[C@@H]3C[C@@H]4C(=O)N[C@@H](CCCCNC(C)=O)C(=O)N4[C@@H]3c3cccc(OCCO)c3)cc2)[C@]12C(=O)Nc1ccccc12 | -0.16 | 1.19 (inactive) | 0.222 (inactive) | 0.277 (inactive) | 2.87 (inactive) | 1.52 (inactive) | 0.253 (inactive) | 0.0636 (inactive) | 0.147 | 0.0623 | 0.785 (inactive) | 0.824 | -1.55 | -0.0913 (inactive) | 0.321 (inactive) | 0.0173 (inactive)
7 | CCCN1C(=O)[C@]2(CCC(=O)OC(C)(C)C)N=C(c3ccc(OCCCO)cc3)O[C@@H]2c2ccccc21 | -0.154 | -0.836 (inactive) | -2.08 (inactive) | 0.023 (inactive) | 3.33 (inactive) | 0.654 (inactive) | 1.08 (inactive) | 0.0565 (inactive) | -2.7 | 0.118 | 0.55 (inactive) | 0.601 | -2.33 | -3.37 (inactive) | -0.292 (inactive) | -0.312 (inactive)
8 | [N-]=[N+]=Nc1ccccc1C[C@]1(C(=O)N2CCOCC2)N=C(c2ccc(OCCCO)cc2)O[C@H]1c1ccccc1N=[N+]=[N-] | -1.37 | -2.51 (inactive) | -3.41 (inactive) | -0.481 (inactive) | -0.444 (inactive) | 0.275 (inactive) | 1.16 (inactive) | 2.48 (inactive) | -2.65 | 0.446 | 0.986 (inactive) | 0.721 | -2.32 | -3.58 (inactive) | -1.46 (inactive) | -2.06 (inactive)
